Results filed as inconclusive are left out. Active and inactive are the calls of the source. Unless noted, calls follow the shape of the full dose curve.
How the values were obtained:
[1] = Nuclear factor erythroid 2-related factor 2/antioxidant responsive element (Nrf2/ARE) small molecule agonists: qHTS cell viability counter screen in human keratinocytes (AID 1919968; active = well fitted curve in the direction sought with a large enough effect in the repeat runs; an effect the other way counts as inactive or inconclusive; also: nearly all actives have a fitted effect of over 55% in size)
Procedure, shortened: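 Parallel cytotoxicity read: KeratinoSens HaCaT cells, compound treatment 23 h, viability by CellTiter-Fluor fluorescence 1 h post-reagent.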

[2] = Nuclear factor erythroid 2-related factor 2/antioxidant responsive element (Nrf2/ARE) small molecule agonists: luciferase reporter gene qHTS assay in human keratinocytes (AID 1919969); also: nearly all actives have a fitted effect of over 35% in size
[3] = molecular target: Gonadotropin-releasing hormone receptor (Homo sapiens) (UniProt P30968); test: Human gonadotropin-releasing hormone receptor (GnRHR) small molecule agonists, calcium flux assay in GnRHR-HEK293 cells (AID 1920063); also: nearly all actives have a fitted effect of over 35% in size
Procedure, shortened: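 Calcium flux, agonist mode, human GnRHR stably integrated in HEK293; dye 1 h at 37 C before compound; Ex/Em=480/540 kinetic read, 3 min; 15 concentrations, triplicate.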

[4] = molecular target: KiSS-1 receptor (Homo sapiens) (UniProt Q969F8); test: Human kisspeptin (KISS1R) small molecule agonists, calcium flux assay in KISS1R-HEK293 cells (AID 1920064; active = well fitted curve in the direction sought with a large enough effect in the repeat runs; an effect the other way counts as inactive or inconclusive)
Procedure, shortened: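 Triplicate 15-concentration series were applied to dye-loaded human KISS1R HEK293 cells, and agonist-evoked calcium fluorescence was captured for 3 min.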

[5] = G protein-coupled receptor (GPCR) small molecule agonists, calcium flux assay: HEK293 wild type cell line counter screen (AID 1920065)
Procedure, shortened: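 Non-specific calcium responders were flagged by adding DMSO-dissolved compounds to dye-loaded cells and reading 480/540 nm fluorescence each second for 3 min; ATP served as positive control.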

[6] = p53 small molecule agonists, cell-based qHTS assay with human liver microsomes (AID 1963577)
Procedure, shortened: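 Cells carrying a p53-responsive bla reporter were rested 5 h (37 C, 5% CO2) before compound transfer. Human liver microsomes plus NADPH, 0.5 mg/mL final apiece, supplied metabolism during the 16 h 37 C exposure.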

[7] = p53 small molecule agonists, cell-based qHTS assay with rat liver microsomes (AID 1963578)
Procedure, shortened: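 Fluorescence from a beta-lactamase reporter under a p53 response element was measured after cells had been incubated 16 h at 37 C with test compound and rat liver microsomes plus NADPH (0.5 mg/mL final each).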

[8] = p53 small molecule agonists, cell-based qHTS assay with human liver microsomes: qHTS cell viability counter screen (AID 1963579); also: nearly all actives have a fitted effect of over 45% in size
Procedure, shortened: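 Seed p53RE-bla cells at 4,000 per well; incubate 5 h at 37 C; add compound, human liver microsomes and NADPH; incubate 16 h at 37 C; add CellTiter-Glo; after 30 min at room temperature, read luminescence.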

[9] = p53 small molecule agonists, cell-based qHTS assay with rat liver microsomes: qHTS cell viability counter screen (AID 1963580); also: nearly all actives have a fitted effect of over 45% in size
Procedure, shortened: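 After the beta-lactamase ratio was read, CellTiter-Glo was added to the same wells and luminescence measured at 30 min; cells had been treated 16 h at 37 C with compounds, rat liver microsomes and NADPH (0.5 mg/mL final each).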

[10] = p53 small molecule agonists, cell-based qHTS assay: qHTS cell viability counter screen (AID 1963581); also: nearly all actives have a fitted effect of over 45% in size
Procedure, shortened: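 Multiplexed with the reporter read, a CellTiter-Glo step (30 min, room temperature) gauges ATP-based viability of HCT-116 p53RE-bla cells after 16 h compound incubation at 37 C.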

[11] = p53 small molecule agonists, cell-based qHTS assay (AID 1963582; active = well fitted activation curve with a large enough effect in the signal ratio in the repeat runs, not every such curve was filed as active; the % refers to the signal ratio)
Procedure, shortened: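 Beta-lactamase reporter cells (p53RE-bla) treated with compounds for 16 h at 37 C; FRET substrate, 2 h, room temperature; fluorescence intensity.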

[12] = molecular target: 5-hydroxytryptamine receptor 2A (Homo sapiens) (UniProt P28223); test: 5-hydroxytryptamine receptor 2A (HTR2A) small molecule antagonists, cell-based qHTS assay (AID 1963586); also: nearly all actives have a fitted effect of over 45% in size
Procedure, shortened: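 CHO cells stably expressing human HTR2A were plated for 18 h at 37 C, then loaded with calcium dye for 1 h. Compounds were preincubated 5 min at room temperature before DOI (4 nM solution) was added. Kinetic fluorescence was read for 3 min.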

[13] = molecular target: 5-hydroxytryptamine receptor 2A (Homo sapiens) (UniProt P28223); test: 5-hydroxytryptamine receptor 2A (HTR2A) small molecule agonists, cell-based qHTS assay (AID 1963587); also: nearly all actives have a fitted effect of over 30% in size
Procedure, shortened: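 CHO cells stably expressing human HTR2A, plated 18 h, loaded with calcium dye 1 h at 37 C. Agonist mode: compounds added and intracellular calcium fluorescence recorded kinetically for 2 min at 1 sec intervals.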

[14] = molecular target: Muscarinic acetylcholine receptor M1 (Homo sapiens) (UniProt P11229); test: Cholinergic receptor muscarinic 1 (CHRM1) small molecule antagonists, cell-based qHTS assay (AID 1963588); also: nearly all actives have a fitted effect of over 40% in size
Procedure, shortened: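 Compounds were tested at 15 concentrations in three independent runs. Dye-loaded CHRM1-CHO cells were exposed 5 min at room temperature before stimulation by acetylcholine added at 50nM. Intracellular calcium was read kinetically on FDSS for 3 min.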

[15] = molecular target: Muscarinic acetylcholine receptor M1 (Homo sapiens) (UniProt P11229); test: Cholinergic receptor muscarinic 1 (CHRM1) small molecule agonists, cell-based qHTS assay (AID 1963589); also: nearly all actives have a fitted effect of over 35% in size
Procedure, shortened: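 qHTS, 15-point titration, 3 independent runs: compounds pin-transferred onto dye-loaded CHRM1-CHO cells (human M1), calcium fluorescence followed every second to detect agonism.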

[16] = cAMP Responsive Elements (CRE) small molecule agonists, cell-based qHTS assay (AID 1963590)
Procedure, shortened: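 Quantitative HTS for CRE agonists: HEK 293T CRE-bla cells, overnight plating, 3 h compound incubation at 37 C/5% CO2, then 2 h room-temperature LiveBLAzer B/G FRET substrate loading.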

[17] = cAMP Responsive Elements (CRE) small molecule antagonists, cell-based qHTS assay (AID 1963591; active = well fitted inhibition curve with a large enough effect in the signal ratio in the repeat runs, not every such curve was filed as active; the % refers to the signal ratio)
Procedure, shortened: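 Fluorescence intensity from cleaved LiveBLAzer B/G substrate (2 h, room temperature) quantified CRE-bla activity in HEK 293T cells exposed 3 h to compound with 0.25 uM final NKH477.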

[18] = molecular target: Beta-2 adrenergic receptor (Homo sapiens) (UniProt P07550); test: Adrenergic beta2 receptor (ADRB2) small molecule antagonists, cell-based qHTS assay (AID 1963592); also: series mostly up to about 92 µM; nearly all actives have a fitted effect of over 50% in size
Procedure, shortened: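 Assay format: CHO-ADRB2 cells, 18-20hr seeding at 37C/5% CO2, then compound plus 1nM isoproterenol agonist mix for 0.5hr RT. Homogeneous time-resolved fluorescence cAMP detection after 1hr, expressed as 665/615 nm ratio.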

[19] = molecular target: Beta-2 adrenergic receptor (Homo sapiens) (UniProt P07550); test: Adrenergic beta2 receptor (ADRB2) small molecule agonists, cell-based qHTS assay (AID 1963593);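 also: CHO cells stably overexpressing human ADRB2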
Procedure, shortened: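 CHO cells stably over-expressing ADRB2 were plated overnight at 37C, then dosed with compounds plus a stimulation mix containing 100uM IBMX and 25uM Ro-20-1724 for 0.5hr at room temperature. cAMP was measured by HTRF competition, 1hr.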

[20] = molecular target: D(2) dopamine receptor (Homo sapiens) (UniProt P14416); test: Dopamine D2 receptor (DRD2) small molecule agonists, cell-based qHTS assay (AID 1963594); also: nearly all actives have a fitted effect of over 35% in size
Procedure, shortened: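 HEK293 cells stably expressing human DRD2, pre-treated with PDE inhibitor Ro20-1724 (0.1 mM final) and compound 10 min at room temperature, then stimulated with NKH477 (200nM […]) for 30 min. cAMP read by HTRF (665/620 nm).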

Measured: Potency

Chain of Beta-2 adrenergic receptor (Homo sapiens) (P07550 whole entry, looked up): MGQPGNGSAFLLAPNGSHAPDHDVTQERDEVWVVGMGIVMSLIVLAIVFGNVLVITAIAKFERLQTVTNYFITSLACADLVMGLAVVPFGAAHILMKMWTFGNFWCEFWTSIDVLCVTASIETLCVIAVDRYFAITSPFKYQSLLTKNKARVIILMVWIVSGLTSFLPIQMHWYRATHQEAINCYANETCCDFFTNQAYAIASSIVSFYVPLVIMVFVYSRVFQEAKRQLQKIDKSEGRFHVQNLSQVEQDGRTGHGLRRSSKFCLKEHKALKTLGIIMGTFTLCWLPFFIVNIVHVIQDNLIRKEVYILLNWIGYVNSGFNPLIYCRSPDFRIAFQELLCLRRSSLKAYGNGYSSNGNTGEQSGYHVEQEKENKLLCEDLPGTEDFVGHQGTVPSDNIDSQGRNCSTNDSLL
Chain of 5-hydroxytryptamine receptor 2A (Homo sapiens) (P28223 whole entry, looked up): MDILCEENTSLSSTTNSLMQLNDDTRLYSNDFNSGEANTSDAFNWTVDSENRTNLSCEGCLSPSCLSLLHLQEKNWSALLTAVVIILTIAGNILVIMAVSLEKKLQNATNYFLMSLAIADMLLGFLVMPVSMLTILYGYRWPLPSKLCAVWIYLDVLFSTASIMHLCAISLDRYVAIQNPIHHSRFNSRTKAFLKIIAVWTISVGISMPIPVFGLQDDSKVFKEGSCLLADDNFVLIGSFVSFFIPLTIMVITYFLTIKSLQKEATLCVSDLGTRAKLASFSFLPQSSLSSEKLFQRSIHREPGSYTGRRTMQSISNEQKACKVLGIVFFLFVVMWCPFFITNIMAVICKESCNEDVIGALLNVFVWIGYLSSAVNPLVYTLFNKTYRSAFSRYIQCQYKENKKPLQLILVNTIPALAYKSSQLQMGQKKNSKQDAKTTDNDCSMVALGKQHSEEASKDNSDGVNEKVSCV
Chain of Gonadotropin-releasing hormone receptor (Homo sapiens) (P30968 whole entry, looked up): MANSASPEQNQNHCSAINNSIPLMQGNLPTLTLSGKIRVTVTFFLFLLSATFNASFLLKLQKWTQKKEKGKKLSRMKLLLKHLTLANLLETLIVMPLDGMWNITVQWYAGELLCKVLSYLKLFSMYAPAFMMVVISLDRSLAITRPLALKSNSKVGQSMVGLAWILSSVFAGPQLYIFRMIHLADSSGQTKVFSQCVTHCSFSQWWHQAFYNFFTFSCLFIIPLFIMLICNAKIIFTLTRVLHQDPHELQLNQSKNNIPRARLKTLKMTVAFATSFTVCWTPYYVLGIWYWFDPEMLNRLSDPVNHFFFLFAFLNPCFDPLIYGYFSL
Chain of D(2) dopamine receptor (Homo sapiens) (P14416 whole entry, looked up): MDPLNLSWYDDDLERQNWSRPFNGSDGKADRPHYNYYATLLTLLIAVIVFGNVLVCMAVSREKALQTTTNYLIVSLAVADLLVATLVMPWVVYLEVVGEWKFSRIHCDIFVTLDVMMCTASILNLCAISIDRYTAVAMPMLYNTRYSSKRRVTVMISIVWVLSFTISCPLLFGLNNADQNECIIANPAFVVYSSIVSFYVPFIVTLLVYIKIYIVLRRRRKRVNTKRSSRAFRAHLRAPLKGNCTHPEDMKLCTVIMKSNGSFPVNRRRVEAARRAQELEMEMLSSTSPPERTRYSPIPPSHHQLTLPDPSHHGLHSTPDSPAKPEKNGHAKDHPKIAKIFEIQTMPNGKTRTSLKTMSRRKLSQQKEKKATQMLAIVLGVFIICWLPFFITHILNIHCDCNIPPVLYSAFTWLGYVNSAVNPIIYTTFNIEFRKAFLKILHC
Chain of Muscarinic acetylcholine receptor M1 (Homo sapiens) (P11229 whole entry, looked up): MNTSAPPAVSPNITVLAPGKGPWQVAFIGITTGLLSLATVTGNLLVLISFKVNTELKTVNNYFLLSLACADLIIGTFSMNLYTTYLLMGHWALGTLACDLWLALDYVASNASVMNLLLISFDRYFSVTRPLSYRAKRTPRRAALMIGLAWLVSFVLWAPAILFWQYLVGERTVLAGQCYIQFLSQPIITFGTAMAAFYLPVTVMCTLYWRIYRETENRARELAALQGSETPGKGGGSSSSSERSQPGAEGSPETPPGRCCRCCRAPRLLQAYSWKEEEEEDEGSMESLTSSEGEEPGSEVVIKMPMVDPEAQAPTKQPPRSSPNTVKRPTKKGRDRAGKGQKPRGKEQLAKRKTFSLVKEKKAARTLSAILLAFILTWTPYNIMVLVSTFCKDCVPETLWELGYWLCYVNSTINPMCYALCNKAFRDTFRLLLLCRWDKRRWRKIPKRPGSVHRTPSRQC
Chain of KiSS-1 receptor (Homo sapiens) (Q969F8 whole entry, looked up): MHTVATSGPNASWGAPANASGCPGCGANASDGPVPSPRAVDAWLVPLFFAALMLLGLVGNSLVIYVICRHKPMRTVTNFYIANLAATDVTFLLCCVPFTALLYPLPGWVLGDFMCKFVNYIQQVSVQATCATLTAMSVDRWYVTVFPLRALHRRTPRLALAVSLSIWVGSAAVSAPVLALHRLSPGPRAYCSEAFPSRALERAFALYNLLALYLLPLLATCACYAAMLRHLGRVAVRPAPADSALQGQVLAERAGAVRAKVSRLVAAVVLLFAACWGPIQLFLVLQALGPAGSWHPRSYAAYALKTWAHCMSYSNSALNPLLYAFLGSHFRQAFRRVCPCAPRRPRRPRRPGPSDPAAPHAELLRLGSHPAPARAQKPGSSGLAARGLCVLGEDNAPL

O=C(O)c1cccc(Cl)c1Cl
inactive: all assays above

OCCc1ccccn1
not listed: [19] | [20]
inactive: all other assays above

CCOCCOCCOCC
inactive: all assays above

CCC(=O)OC
not listed: [19] | [20]
inactive: all other assays above

CCCCCCCCC1CCC(=O)O1 (stereo unspecified)
inactive: all assays above

CC1C(C)(C)C2=C(C(=O)CCC2)C1(C)C (stereo unspecified)
inactive: all assays above

CC/C=C\CCO
inactive: all assays above
